Hits are enriched below; roughly 8.7% of the tested compounds scored in any of these assays.
AMA1-RON2 inh: disrupts binding of P. falciparum AMA1 to RON2. AlphaScreen AMA1-biotinylated RON2 peptide binding. Potency, µM (series often up to 58.2 µM), hits mostly inhibitors. 0.2% of 360,000 active. AID 720542; further: nearly all actives have a fitted effect of over 45% in size
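AMA1 (3D7) with his tag at 25 nM final met compounds first, then biotinylated RON2 peptide at 25 nM; detection used donor plus acceptor beads, 10 µg/mL apiece, read by AlphaScreen after 30 min at room temperature.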
Vaccinia mCherry: vaccinia inhibition (mCherry reporter); 0.63% of 310,000 active; Vaccinia virus mCherry reporter infection, fluorescence; AID 720579; Potency, µM (series often up to 36.5 µM), actives largely listed as inhibitors; calls by dose curve; tested in A549 cells; further: nearly all actives have a fitted effect of over 35% in size
Vaccinia Venus: vaccinia inhibition (Venus reporter) | Vaccinia virus Venus reporter expression, fluorescence | Potency, µM (titrated, usually from 36.5 µM), most hits filed as inhibitors | 0.46% of 330,000 active | AID 720580; calls by dose curve; tested in A549 cells; further: nearly all actives have a fitted effect of over 30% in size
Pf growth 96h: inhibits malaria parasite growth, 96 h | P. falciparum luciferase reporter growth, 96 h | Potency, µM (titrated, usually from 28.7 µM), hits mostly inhibitors | 6.9% of 320,000 active | AID 504834
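Infected RBCs, 2% Hct / 0.05% parasitemia final; luciferase-reporter P. falciparum; cpd 96 h, 37 C, 5% CO2; luciferase detection reagent; luminescence.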
Pf growth 48h: P. falciparum growth inhibition at 48 hours (one generation). P. falciparum luciferase growth in erythrocytes, 48 h. 5.9% of 310,000 active. Potency, µM (titrated, usually from 28.7 µM), most hits filed as inhibitors
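A one-generation exposure of luciferase-tagged malaria parasites in RPMI 1640/Albumax erythrocyte culture, 37 C and 5% CO2. Inhibition is inferred from decreased luminescence after adding detection reagent.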
A number is an active result; 0 = inactive; ? = inconclusive; - = no result given; [ ] = remark or other dose. Unless noted, the call rests on the fitted dose curve; in most records, active means well fitted curve in the direction sought with a large enough effect; inconclusive means small, poorly fitted or top-dose-only effect, or another doubt; inactive means no such curve, though single readings can be large; an effect the other way counts as inactive or inconclusive.

SMILES	AMA1-RON2 inh	Vaccinia mCherry	Vaccinia Venus	Pf growth 96h	Pf growth 48h
CCOc1ccc(NC(=O)CSc2ccc3nnc(-c4ccccn4)n3n2)cc1	0	-	-	?	?
Cc1ccc(OCCOCCn2c(-c3ccc(Cl)cc3)nc3ccccc3c2=O)cc1	-	0	0	-	-
COc1ccccc1N(CC(=O)NC1CCCC1)S(=O)(=O)c1ccc(C)cc1	0	0	0	0	?
Cc1oc2cc3oc(=O)c(CCC(=O)NCCN4CCOCC4)c(C)c3cc2c1C	0	0	0	10µM	0
Nc1ccn([C@@H]2O[C@H](CO)[C@@H](O)[C@@H]2O)c(=O)n1	0	0.5µM	?	0	0
c1ccc(CCn2nnnc2C(c2cccnc2)N2CCN(c3ccccc3)CC2)cc1 (stereo not drawn)	0	0	0	0	?
CCOC(=O)c1cc(S(=O)(=O)N2CCN(c3ccccc3OC)CC2)[nH]n1	-	0	0	-	-
CCCN1C2CCCC1CC(NC(=O)Nc1cccc(C(C)=O)c1)C2 (stereo not drawn)	0	-	-	?	?
CCN(CC)c1ccc(NC(=O)/C=C\c2ccccc2Cl)cc1	0	0	?	1µM	?
Nc1ccc(/C=C/c2ccnc3ccccc23)cc1	-	0	0	-	-
O=[N+]([O-])c1cc(C(F)(F)F)cc([N+](=O)[O-])c1NCCCNc1ccc([N+](=O)[O-])c2cccnc12	?	0	0	4.1µM	?
COc1ccc(CN(C(=O)c2snc(C(N)=O)c2N)C(C(=O)NC2CCCC2)c2cc(OC)ccc2OC)cc1 (stereo not drawn)	0	0	0	2.1µM	10µM
O=C(CCC(=O)N1CCSc2ccccc21)NCc1ccccc1Cl	-	0	0	-	-
O=c1[nH]c(=O)n(Cc2ccco2)c(O)c1C=NCc1ccc2c(c1)OCO2	0	-	-	?	0
Cn1c(=O)n(C)c2cc(NS(=O)(=O)c3ccc(F)cc3)c(NCc3ccccc3)cc21	-	0	0	-	-
CC(C)[N+](C)(C)CC#CC(O)(c1ccccc1)c1ccccc1	0	0	0	0	0
COc1ccc(C[C@H]2CN3C(=NC[C@@H]3C(C)C)N2CCNC(=O)CCC2CCCCC2)cc1	0	0	0	4.65µM	?
COc1ccc(CCN2CCCC(CN(C)Cc3cc(OC)ccc3OC)C2)cc1 (stereo not drawn)	0	-	-	15µM	?
COc1cccc(CN2CC(C(=O)N(C)Cc3ccc(C)cc3)CCC2=O)c1 (stereo not drawn)	0	-	-	0	?
C#CCOCCOCCOCCNc1nc(N2CCN(C(=O)CCCCCCCCCCNC(=O)[C@@H](CCSC)n3cc(CCO)nn3)CC2)nc(N2CCN(C(=O)CCCCCCCCCCNC(=O)[C@H](CCC(=O)O)n3cc(CCCCCN)nn3)CC2)n1	0	0	0	10µM	5.2µM
O=C(CCC1N=C2c3ccccc3N=C(SCc3ccccc3F)N2C1=O)NCc1ccc(F)cc1 (stereo not drawn)	-	?	0	-	-
Cc1cc(N/N=C/c2ccccc2O)nc(N2CCOCC2)n1	0	0	?	?	10.4µM
Cc1cc(C)c2c(=O)cc(C(=O)Nc3ccc(S(=O)(=O)Nc4onc(C)c4C)cc3)oc2c1	-	0[7.34 µM]	0[7.34 µM]	-	-
COc1ccccc1N(CC(=O)N1CCC(C(N)=O)CC1)S(=O)(=O)c1ccccc1	0	0	0	0	0
Cc1cccc(C(=O)NNC(=O)c2ccc(NC(=O)C(C)(C)C)cc2)c1	0	-	-	0	0
SMILES	AMA1-RON2 inh	Vaccinia mCherry	Vaccinia Venus	Pf growth 96h	Pf growth 48h
Nc1ccc(N=Nc2ccccc2)c2cccnc12	20µM	-	-	0	0
COC(=O)C1CCCN1S(=O)(=O)c1ccc2ccccc2c1 (stereo not drawn)	0	-	-	-	10µM
CC(C)[C@H]1CN=C2N(CCNC(=O)CCC3CCCCC3)[C@H](Cc3ccc(O)cc3)CN21	0	0	0	?	9.28µM
CN(C)c1ccc(-c2cccc(C3CC=CC4C3C(=O)N(Cc3ccccc3)C4c3ccc4ccccc4c3)c2)cc1 (stereo not drawn)	0	?	0	?	9.3µM
COc1ccc(N2CCN(C(c3cc(OC)ccc3OC)c3nnnn3Cc3ccco3)CC2)cc1 (stereo not drawn)	?	0	0	?	13µM
O=C(CSc1nc2ccccc2c(=O)n1-c1ccccc1F)Nc1ccc2c(c1)CCC2	0	0	0	?	?
CCC(C(=O)Nc1cccc(S(=O)(=O)N(C)c2ccccc2)c1)c1ccccc1 (stereo not drawn)	0	0	0	?	9.3µM
CCN(CCCNC(=O)c1nn(-c2ccc(C)cc2)c(=O)c2c1c1ccccc1n2C)c1cccc(C)c1	-	0	0	-	-
COc1cc(/C=N/O)ccc1OCc1ccccc1Cl	0	0	0	0	0
CCCCCC1CCC(c2n[nH]c(=S)n2C)CC1 (stereo not drawn)	0	0	0	5.9µM	?
O=C1CC(=O)Nc2cc(S(=O)(=O)Nc3cccc(Br)c3)ccc2N1	-	0	0	-	-
CCN(CC)C(=O)CSc1nc2cc(OC)c(OC)cc2c(=O)n1Cc1ccc(Cl)cc1	0	-	-	?	11.7µM
O=C(Nc1cc(F)ccc1F)c1cnn2c1NC(=C1CC1)C=C2C(F)F	-	0	0	-	-
O=C(CN1CCN(C(=O)c2ccco2)CC1)Nc1cc(S(=O)(=O)N2CCCC2)ccc1Cl	0	0	0	-	-
CSC1=NCCN1C(=O)c1cccs1	0	0	0	13µM	-
CCc1ccc(C2N3CC4(C)CN2CC(c2ccccc2)(C3)C4=O)cc1 (stereo not drawn)	-	0	0	-	-
Cc1ccc(C)n1-c1ccc(C(=O)NCC2CCCO2)cc1 (stereo not drawn)	0	0	0	10µM	0
COc1ccc(CCNCc2cc3ccc(C)cc3[nH]c2=O)cc1OC	0	-	-	13µM	0
CCN(CC)CCNc1nc(-n2nc(C)cc2C)nc2sc3c(c12)CC(C)(C)OC3	0	?	?	?	?
Cc1sc2ncnc(N3CCN(Cc4ccccc4)CC3)c2c1-c1ccc(F)cc1	0	0	0	13.1µM	13.1µM
COc1ccc(CCNC(=S)N2CCN(S(=O)(=O)c3ccc(C)cc3)CC2)cc1	0	0	?	2.6µM	2.9µM
Cc1ccc2cccc(NC(=O)COc3ccccc3[N+](=O)[O-])c2n1	-	0	0	-	-
CC(C)(C)NCC(O)COc1c(F)cc(Br)cc1F (stereo not drawn)	0	-	-	-	12µM
Cc1cc(C(=O)C(C)Sc2cccc[n+]2[O-])c(C)n1-c1ccc(Cl)cc1 (stereo not drawn)	0	0	0	12µM	0
Cc1nc2nc(NC(=O)C(C)(C)C)[nH]n2c(=O)c1Cc1ccccc1	-	0	0	-	-
CCOC(=O)N1CCC(NC(=O)C2CCCCN2S(=O)(=O)c2ccc(F)cc2)CC1 (stereo not drawn)	0	0	0	1µM	-
S=c1nc(SCc2ccccc2)[nH]c2ccccc12	0	0	0	1.7µM	0
Cc1c(C(=O)O)oc2ccc3c(c12)C(O)CC(C)(C)O3 (stereo not drawn)	0	-	-	4.7µM	0
COc1cccc(C(=O)N/N=C(/c2ccccc2)c2ccccn2)c1	0	2µM	?	?	9.3µM
Cc1nc2c(sc3nc(N4CCOCC4)c4c(c32)CC(C)(C)OC4)c(-c2ccccc2)c1C(=O)O	0	-	-	?	0
